Test results as given in PubChem BioAssay AID602376 (Johns Hopkins Ion Channel Center, 2012).
Potency and affinity values are given separately. Inconclusive results are not listed. Calls of active or inactive are those of the source.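 Rule for the calls: active = raises choline transporter activity at one or more tested doses and gives a fitted dose-response curve; inconclusive = no clear call, values can overlap the other calls; inactive = no choline transporter activation at any dose, or no curve.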

What follows are molecules tested against High affinity choline transporter 1 (Homo sapiens) (UniProt Q9GZV3) (assay: human choline transporter potentiators, potency – cell-based, 10-point CRC, membrane potential dye, dose response (AID 602376)). Details: HEK293-CHT, choline-induced membrane potential dye, cells express CHT LV-AA mutant; series mostly up to 67 µM.
Chain of High affinity choline transporter 1 (Homo sapiens) (Q9GZV3 whole entry, looked up): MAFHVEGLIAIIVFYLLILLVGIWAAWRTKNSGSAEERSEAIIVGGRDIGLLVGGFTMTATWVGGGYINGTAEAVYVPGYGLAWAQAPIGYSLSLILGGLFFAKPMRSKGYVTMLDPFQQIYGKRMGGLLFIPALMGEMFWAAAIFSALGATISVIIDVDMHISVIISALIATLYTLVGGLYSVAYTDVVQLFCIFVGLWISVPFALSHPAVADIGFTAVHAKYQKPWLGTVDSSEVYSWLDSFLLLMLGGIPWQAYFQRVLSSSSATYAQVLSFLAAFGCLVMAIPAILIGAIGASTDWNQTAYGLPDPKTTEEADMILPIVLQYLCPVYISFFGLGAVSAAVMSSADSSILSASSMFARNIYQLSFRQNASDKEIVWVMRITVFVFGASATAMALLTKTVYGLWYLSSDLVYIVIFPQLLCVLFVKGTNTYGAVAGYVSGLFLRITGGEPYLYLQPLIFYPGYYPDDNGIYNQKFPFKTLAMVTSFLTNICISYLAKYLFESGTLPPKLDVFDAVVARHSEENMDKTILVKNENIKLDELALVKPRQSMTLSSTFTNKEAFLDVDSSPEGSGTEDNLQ

outcome, inactive:
COC(=O)C1=C(C)N(Cc2ccccc2)C(=NCc2ccc(OC)cc2)N[C@H]1c1cccc(F)c1
CCCCC(c1nnnn1C1CCCC1)N1CCN(C2CCCC2)CC1 (configuration not stated)
COc1ccc(Br)cc1CN(C)C(=O)c1ccccc1OCc1c(C)noc1C
Cn1c(=O)c2c(nc(CN3CCN(c4cccc(Cl)c4)CC3)n2CCc2ccccc2)n(C)c1=O
Cc1ccc(S(=O)(=O)c2nc(-c3ccco3)oc2SC(C)C)cc1
O=C1N(Cc2cccc(Cl)c2)C[C@@H]2C[C@@H](c3ccsc3)N3CCC[C@@]123
COc1ccccc1N(C(=O)c1ccco1)C(C(=O)NC1CCCC1)c1cccs1 (configuration not stated)
CCCC(c1nnnn1Cc1ccco1)N1CCN(c2cc(Cl)ccc2C)CC1 (configuration not stated)
O=C(c1ccco1)N(CCC(c1ccccc1)c1ccco1)Cc1ccccc1 (configuration not stated)
CC(Sc1nnc(-c2ccc(Cl)cc2Cl)n1Cc1ccccc1)C(=O)Nc1nccs1 (configuration not stated)
C=CCN1C(c2ccc(OCC)cc2)=CS/C1=C(\C#N)c1nnc2n1CCCCC2
O=C(COc1ccccc1)NCC(c1ccco1)N1CCN(c2ccc(F)cc2)CC1 (configuration not stated)
CC(C)C1Oc2ccccc2N(CC(=O)NC2CCCCC2)C1=O (configuration not stated)
CCC(C)Nc1nc(CN2CCOCC2)nc2sc3c(c12)CCC3 (configuration not stated)
CCOC(=O)c1cc2c(=O)n3ccccc3nc2n(CC2CCCO2)c1=NC(=O)/C=C/c1ccccc1 (configuration not stated)
COc1ccc(C(N)c2nccc3cc(OC)c(OC)cc23)cc1OC (configuration not stated)
C/C(=N\NC(=O)c1nnn(-c2nonc2N)c1CN1CCC(C)CC1)c1cccc(Br)c1
